Reference: PMC11006913
Positions count from the first letter of the chain named.

What was measured:
Test in all cases: PBM; 200 nM protein, PBS
Conditions in all cases: dsDNA, one strand shown
[1] = target: CRX (Homo sapiens, UniProt O43186 26-111)
[2] = target: T1, VENTX (Homo sapiens, UniProt O95231 78-163, Y115F)
T1 sequence: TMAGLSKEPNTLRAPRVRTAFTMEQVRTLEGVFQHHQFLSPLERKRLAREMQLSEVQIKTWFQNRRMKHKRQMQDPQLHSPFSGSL

[3] = target: HOXA2 (Homo sapiens, UniProt O43364 129-215, R185T)
[4] = target: CRX (Homo sapiens, UniProt O43186 26-111, E42D)
[5] = target: HOXA2 (Homo sapiens, UniProt O43364 129-215, R185K)
[6] = target: CRX (Homo sapiens, UniProt O43186 26-111, R41L)
[7] = target: ALX4 (Homo sapiens, UniProt Q9H161 200-286)
[8] = target: ALX4 (Homo sapiens, UniProt Q9H161 200-286, Q225E)
[9] = target: PROP1 (Homo sapiens, UniProt O75360 56-141)
[10] = target: PROP1 (Homo sapiens, UniProt O75360 56-141, R99H)
[11] = target: PROP1 (Homo sapiens, UniProt O75360 56-141, F88S)
[12] = target: PRRX1 (Homo sapiens, UniProt P54821 80-166, F113S)
[13] = target: HOXB6 (Homo sapiens, UniProt P17509 132-218, K202E)
[14] = target: PITX2 (Homo sapiens, UniProt Q99697 72-157)
[15] = target: HOXA2 (Homo sapiens, UniProt O43364 129-215, Y150S)
[16] = target: PRRX1 (Homo sapiens, UniProt P54821 80-166)
[17] = target: HOXA2 (Homo sapiens, UniProt O43364 129-215)
[18] = target: HOXB6 (Homo sapiens, UniProt P17509 132-218)
[19] = target: HOXA7 (Homo sapiens, UniProt P31268 116-202)
[20] = target: HOXA7 (Homo sapiens, UniProt P31268 116-202, W177C)
[21] = target: ALX1 (Homo sapiens, UniProt Q15699 118-204, L144V)
[22] = target: ALX1 (Homo sapiens, UniProt Q15699 118-204, L144R)
[23] = target: ALX1 (Homo sapiens, UniProt Q15699 118-204)
[24] = target: T2, PAX4 (Homo sapiens, UniProt O43316 9-242)
T2 sequence: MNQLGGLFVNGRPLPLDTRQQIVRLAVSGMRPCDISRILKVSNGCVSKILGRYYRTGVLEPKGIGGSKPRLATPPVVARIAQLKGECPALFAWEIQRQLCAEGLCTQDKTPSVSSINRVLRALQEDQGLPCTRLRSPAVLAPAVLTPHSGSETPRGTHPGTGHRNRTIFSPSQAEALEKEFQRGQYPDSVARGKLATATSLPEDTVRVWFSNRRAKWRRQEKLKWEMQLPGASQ

[25] = target: T3, PAX4 (Homo sapiens, UniProt O43316 9-242, F177V)
T3 sequence: T2 sequence with F169V

[26] = target: T4, PAX4 (Homo sapiens, UniProt O43316 9-242, F177Y)
T4 sequence: T2 sequence with F169Y

[27] = target: T5, PAX4 (Homo sapiens, UniProt O43316 9-242, R227W)
T5 sequence: T2 sequence with R219W

[28] = target: HOXC10 (Homo sapiens, UniProt Q9NYD6 254-340)
[29] = target: HOXC10 (Homo sapiens, UniProt Q9NYD6 254-340, K271E)
Sequence of HOXC10 (Homo sapiens, UniProt Q9NYD6 254-340, K271E) (Q9NYD6 254-340 K271E): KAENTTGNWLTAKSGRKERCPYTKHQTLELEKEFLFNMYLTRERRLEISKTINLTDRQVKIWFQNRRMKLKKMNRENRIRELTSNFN

Sequence of HOXA2 (Homo sapiens, UniProt O43364 129-215, R185T) (O43364 129-215 R185T): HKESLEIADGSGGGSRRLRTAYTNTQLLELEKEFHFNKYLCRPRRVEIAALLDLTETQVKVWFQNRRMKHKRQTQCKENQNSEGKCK
Sequence of CRX (Homo sapiens, UniProt O43186 26-111) (O43186 26-111): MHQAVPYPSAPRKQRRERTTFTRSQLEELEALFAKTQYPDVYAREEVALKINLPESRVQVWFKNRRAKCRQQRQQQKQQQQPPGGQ
Sequence of ALX4 (Homo sapiens, UniProt Q9H161 200-286) (Q9H161 200-286): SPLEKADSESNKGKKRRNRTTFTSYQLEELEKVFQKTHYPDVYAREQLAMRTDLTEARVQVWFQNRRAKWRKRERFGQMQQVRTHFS
Sequence of HOXA2 (Homo sapiens, UniProt O43364 129-215, R185K) (O43364 129-215 R185K): as the sequence (O43364 129-215 R185T) above, with T57K counted along it
Sequence of ALX4 (Homo sapiens, UniProt Q9H161 200-286, Q225E) (Q9H161 200-286 Q225E): as the sequence (Q9H161 200-286) above, with Q26E counted along it
Sequence of CRX (Homo sapiens, UniProt O43186 26-111, R41L) (O43186 26-111 R41L): as the sequence (O43186 26-111) above, with R16L counted along it
Sequence of CRX (Homo sapiens, UniProt O43186 26-111, E42D) (O43186 26-111 E42D): as the sequence (O43186 26-111) above, with E17D counted along it
Sequence of HOXA2 (Homo sapiens, UniProt O43364 129-215, Y150S) (O43364 129-215 Y150S): as the sequence (O43364 129-215 R185T) above, with Y22S, T57R counted along it
Sequence of HOXA2 (Homo sapiens, UniProt O43364 129-215) (O43364 129-215): as the sequence (O43364 129-215 R185T) above, with T57R counted along it
Sequence of HOXB6 (Homo sapiens, UniProt P17509 132-218, K202E) (P17509 132-218 K202E): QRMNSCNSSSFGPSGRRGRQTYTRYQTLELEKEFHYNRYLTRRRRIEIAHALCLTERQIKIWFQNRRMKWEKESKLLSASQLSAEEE
Sequence of HOXB6 (Homo sapiens, UniProt P17509 132-218) (P17509 132-218): as the sequence (P17509 132-218 K202E) above, with E71K counted along it
Sequence of PROP1 (Homo sapiens, UniProt O75360 56-141) (O75360 56-141): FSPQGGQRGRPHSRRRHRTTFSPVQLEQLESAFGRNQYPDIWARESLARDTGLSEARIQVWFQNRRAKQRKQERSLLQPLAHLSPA
Sequence of ALX1 (Homo sapiens, UniProt Q15699 118-204, L144R) (Q15699 118-204 L144R): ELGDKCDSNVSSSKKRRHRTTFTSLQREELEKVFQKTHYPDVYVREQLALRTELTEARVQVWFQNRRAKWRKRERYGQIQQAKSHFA
Sequence of ALX1 (Homo sapiens, UniProt Q15699 118-204, L144V) (Q15699 118-204 L144V): as the sequence (Q15699 118-204 L144R) above, with R27V counted along it
Sequence of PROP1 (Homo sapiens, UniProt O75360 56-141, F88S) (O75360 56-141 F88S): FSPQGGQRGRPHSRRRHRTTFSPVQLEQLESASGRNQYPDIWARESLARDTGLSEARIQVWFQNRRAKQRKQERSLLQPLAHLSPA
Sequence of HOXC10 (Homo sapiens, UniProt Q9NYD6 254-340) (Q9NYD6 254-340): as the sequence (Q9NYD6 254-340 K271E) above, with E18K counted along it
Sequence of ALX1 (Homo sapiens, UniProt Q15699 118-204) (Q15699 118-204): as the sequence (Q15699 118-204 L144R) above, with R27L counted along it
Sequence of PRRX1 (Homo sapiens, UniProt P54821 80-166) (P54821 80-166): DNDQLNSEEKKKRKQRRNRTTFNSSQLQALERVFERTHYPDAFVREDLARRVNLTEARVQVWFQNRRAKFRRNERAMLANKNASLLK
Sequence of HOXA7 (Homo sapiens, UniProt P31268 116-202) (P31268 116-202): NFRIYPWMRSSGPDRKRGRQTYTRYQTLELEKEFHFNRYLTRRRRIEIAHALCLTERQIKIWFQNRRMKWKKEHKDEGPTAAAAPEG
Sequence of PROP1 (Homo sapiens, UniProt O75360 56-141, R99H) (O75360 56-141 R99H): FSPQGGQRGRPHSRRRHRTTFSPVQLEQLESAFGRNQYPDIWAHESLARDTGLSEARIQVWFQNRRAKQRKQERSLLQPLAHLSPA
Sequence of PRRX1 (Homo sapiens, UniProt P54821 80-166, F113S) (P54821 80-166 F113S): as the sequence (P54821 80-166) above, with F34S counted along it
Sequence of HOXA7 (Homo sapiens, UniProt P31268 116-202, W177C) (P31268 116-202 W177C): as the sequence (P31268 116-202) above, with W62C counted along it

Sequence: GTGATTAA
- binding signal [1]: 12.3 upbm affinity estimate (log intensity, higher = more binding, comparable within an allelic series)
- binding signal [2]: 11.5 upbm affinity estimate (log intensity, higher = more binding, comparable within an allelic series)
- binding signal [3]: 12.7 upbm affinity estimate (log intensity, higher = more binding, comparable within an allelic series)
- binding signal [4]: 12.2 upbm affinity estimate (log intensity, higher = more binding, comparable within an allelic series)
- binding signal [5]: 13.2 upbm affinity estimate (log intensity, higher = more binding, comparable within an allelic series)
- binding signal [6]: 11.7 upbm affinity estimate (log intensity, higher = more binding, comparable within an allelic series)

Sequence: GAGGGCCC
- binding signal [1]: 8.25 upbm affinity estimate (log intensity, higher = more binding, comparable within an allelic series)
- binding signal [7]: 7.97 upbm affinity estimate (log intensity, higher = more binding, comparable within an allelic series)
- binding signal [8]: 7.92 upbm affinity estimate (log intensity, higher = more binding, comparable within an allelic series)
- binding signal [4]: 8.06 upbm affinity estimate (log intensity, higher = more binding, comparable within an allelic series)
- binding signal [9]: 6.79 upbm affinity estimate (log intensity, higher = more binding, comparable within an allelic series)
- binding signal [10]: 6.72 upbm affinity estimate (log intensity, higher = more binding, comparable within an allelic series)
- binding signal [11]: 6.48 upbm affinity estimate (log intensity, higher = more binding, comparable within an allelic series)
- binding signal [6]: 8.14 upbm affinity estimate (log intensity, higher = more binding, comparable within an allelic series)

Sequence: GGACCGCC
- binding signal [1]: 8.02 upbm affinity estimate (log intensity, higher = more binding, comparable within an allelic series)
- binding signal [12]: 9.27 upbm affinity estimate (log intensity, higher = more binding, comparable within an allelic series)
- binding signal [13]: 8.98 upbm affinity estimate (log intensity, higher = more binding, comparable within an allelic series)
- binding signal [3]: 7.28 upbm affinity estimate (log intensity, higher = more binding, comparable within an allelic series)
- binding signal [4]: 8.13 upbm affinity estimate (log intensity, higher = more binding, comparable within an allelic series)
- binding signal [14]: 7.63 upbm affinity estimate (log intensity, higher = more binding, comparable within an allelic series)
- binding signal [5]: 10.2 upbm affinity estimate (log intensity, higher = more binding, comparable within an allelic series)
- binding signal [15]: 10.4 upbm affinity estimate (log intensity, higher = more binding, comparable within an allelic series)
- binding signal [6]: 8.16 upbm affinity estimate (log intensity, higher = more binding, comparable within an allelic series)
- binding signal [16]: 9.42 upbm affinity estimate (log intensity, higher = more binding, comparable within an allelic series)
- binding signal [17]: 7.23 upbm affinity estimate (log intensity, higher = more binding, comparable within an allelic series)
- binding signal [18]: 9.08 upbm affinity estimate (log intensity, higher = more binding, comparable within an allelic series)

Sequence: GACCGACA
- binding signal [1]: 8.43 upbm affinity estimate (log intensity, higher = more binding, comparable within an allelic series)
- binding signal [19]: 8.51 upbm affinity estimate (log intensity, higher = more binding, comparable within an allelic series)
- binding signal [4]: 8.36 upbm affinity estimate (log intensity, higher = more binding, comparable within an allelic series)
- binding signal [20]: 8.57 upbm affinity estimate (log intensity, higher = more binding, comparable within an allelic series)
- binding signal [6]: 8.31 upbm affinity estimate (log intensity, higher = more binding, comparable within an allelic series)

Sequence: AGGCCTTA
- binding signal [1]: 10.1 upbm affinity estimate (log intensity, higher = more binding, comparable within an allelic series)
- binding signal [4]: 9.82 upbm affinity estimate (log intensity, higher = more binding, comparable within an allelic series)

Sequence: GATTAACA
- binding signal [1]: 12.9 upbm affinity estimate (log intensity, higher = more binding, comparable within an allelic series)
- binding signal [4]: 12.5 upbm affinity estimate (log intensity, higher = more binding, comparable within an allelic series)

Sequence: CACCGGAG
- binding signal [1]: 8.14 upbm affinity estimate (log intensity, higher = more binding, comparable within an allelic series)
- binding signal [7]: 8.15 upbm affinity estimate (log intensity, higher = more binding, comparable within an allelic series)
- binding signal [8]: 8.15 upbm affinity estimate (log intensity, higher = more binding, comparable within an allelic series)
- binding signal [4]: 8.3 upbm affinity estimate (log intensity, higher = more binding, comparable within an allelic series)
- binding signal [6]: 8.27 upbm affinity estimate (log intensity, higher = more binding, comparable within an allelic series)

Sequence: ACCGGGCG
- binding signal [1]: 7.62 upbm affinity estimate (log intensity, higher = more binding, comparable within an allelic series)
- binding signal [7]: 7.78 upbm affinity estimate (log intensity, higher = more binding, comparable within an allelic series)
- binding signal [8]: 7.99 upbm affinity estimate (log intensity, higher = more binding, comparable within an allelic series)
- binding signal [3]: 6.76 upbm affinity estimate (log intensity, higher = more binding, comparable within an allelic series)
- binding signal [4]: 7.73 upbm affinity estimate (log intensity, higher = more binding, comparable within an allelic series)
- binding signal [21]: 6.09 upbm affinity estimate (log intensity, higher = more binding, comparable within an allelic series)
- binding signal [5]: 10.3 upbm affinity estimate (log intensity, higher = more binding, comparable within an allelic series)
- binding signal [22]: 6.25 upbm affinity estimate (log intensity, higher = more binding, comparable within an allelic series)
- binding signal [15]: 10.3 upbm affinity estimate (log intensity, higher = more binding, comparable within an allelic series)
- binding signal [6]: 7.79 upbm affinity estimate (log intensity, higher = more binding, comparable within an allelic series)
- binding signal [23]: 6.19 upbm affinity estimate (log intensity, higher = more binding, comparable within an allelic series)
- binding signal [17]: 7.26 upbm affinity estimate (log intensity, higher = more binding, comparable within an allelic series)

Sequence: GGGACCCC
- binding signal [1]: 8.14 upbm affinity estimate (log intensity, higher = more binding, comparable within an allelic series)
- binding signal [13]: 8.9 upbm affinity estimate (log intensity, higher = more binding, comparable within an allelic series)
- binding signal [4]: 8.1 upbm affinity estimate (log intensity, higher = more binding, comparable within an allelic series)
- binding signal [6]: 8.05 upbm affinity estimate (log intensity, higher = more binding, comparable within an allelic series)
- binding signal [18]: 9.08 upbm affinity estimate (log intensity, higher = more binding, comparable within an allelic series)

Sequence: AATGCTAA
- binding signal [1]: 10.4 upbm affinity estimate (log intensity, higher = more binding, comparable within an allelic series)
- binding signal [24]: 10.9 upbm affinity estimate (log intensity, higher = more binding, comparable within an allelic series)
- binding signal [4]: 10.3 upbm affinity estimate (log intensity, higher = more binding, comparable within an allelic series)
- binding signal [25]: 10.1 upbm affinity estimate (log intensity, higher = more binding, comparable within an allelic series)
- binding signal [26]: 10.2 upbm affinity estimate (log intensity, higher = more binding, comparable within an allelic series)
- binding signal [27]: 10.2 upbm affinity estimate (log intensity, higher = more binding, comparable within an allelic series)

Sequence: CATCATAA
- binding signal [1]: 10.1 upbm affinity estimate (log intensity, higher = more binding, comparable within an allelic series)
- binding signal [28]: 11.7 upbm affinity estimate (log intensity, higher = more binding, comparable within an allelic series)
- binding signal [4]: 10 upbm affinity estimate (log intensity, higher = more binding, comparable within an allelic series)
- binding signal [29]: 11.3 upbm affinity estimate (log intensity, higher = more binding, comparable within an allelic series)
- binding signal [6]: 9.57 upbm affinity estimate (log intensity, higher = more binding, comparable within an allelic series)
